Screening data from PubChem BioAssay.
Shown are actives, neighbours in structure and some others; about 2.3% of the full set was active somewhere.
M1 PAM parental – nonselective activator or artifact in parental CHO-K1 calcium assay | ATP EC20, Fluo-8 calcium fluorescence; 0% at ATP EC20, 100% at ATP max | activation, % at 3 µM | 360,000 tested, 0.02% active | AID 602247;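 active = activation above the run cutoff, the mean activation of all test compounds plus 3 SD, cut at about 40% in these data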;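 note: peak over basal fluorescence ratio in a 140 s read after ATP addition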
CHRM1 PAM – human CHRM1 positive allosteric modulation | 360,000 tested, 0.088% active | activation, % at 3 µM | CHO-K1 hM1, Fluo-8 calcium fluorescence, ACh EC20; 0% = ACh EC20, 100% = maximal ACh; in the data active = activation above about 19%, passing the limit was not always enough
Target sequence (P11229 whole entry, looked up): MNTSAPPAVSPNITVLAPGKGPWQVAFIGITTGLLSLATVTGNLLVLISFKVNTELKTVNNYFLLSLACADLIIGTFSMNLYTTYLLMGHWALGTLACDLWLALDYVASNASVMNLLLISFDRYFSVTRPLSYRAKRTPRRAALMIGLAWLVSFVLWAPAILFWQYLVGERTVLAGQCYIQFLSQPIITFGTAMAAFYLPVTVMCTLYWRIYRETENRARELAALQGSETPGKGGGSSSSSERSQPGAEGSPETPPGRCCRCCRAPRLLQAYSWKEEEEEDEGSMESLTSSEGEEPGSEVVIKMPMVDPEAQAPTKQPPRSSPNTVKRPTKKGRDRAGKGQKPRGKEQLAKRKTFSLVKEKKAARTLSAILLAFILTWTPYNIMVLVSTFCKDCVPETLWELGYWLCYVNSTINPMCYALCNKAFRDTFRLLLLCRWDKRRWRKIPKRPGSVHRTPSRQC
CHO-K1 Ca antag – M1 antagonist counterscreen hit in parental CHO-K1 cells; 360,000 tested, 0.6% active; ATP-induced calcium, Fluo-8 fluorescence; inhibition, % at 3 µM;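 active = inhibition above a per-plate cutoff, the plate's mean sample inhibition plus 3 SD, cut at about 24% in these data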
CHRM1 antagonist – blocks human M1 muscarinic receptor; P11229; CHO-K1 hM1, Fluo-8 calcium fluorescence, ACh EC80 antagonist; inhibition, % at 3 µM; 360,000 tested, 1.3% active; AID 588852;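 active = percent inhibition above its own plate's cutoff, namely the mean of that plate's compound wells plus 3 SD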;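 note: peak over basal fluorescence ratio during 140 s after agonist addition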
CHRM1 agonist – activates human CHRM1 receptor. 360,000 tested, 0.33% active. P11229. activation, % at 3 µM. CHO-K1 hM1, Fluo-8 calcium fluorescence, agonist mode; 0% DMSO, 100% acetylcholine EC100. AID 588814;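 active = activation above the run's mean compound activation plus 3 SD, cut at about 16% in these data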;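 note: peak over basal fluorescence ratio within a 140 s kinetic read after compound addition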
M1 ag parental – M1 agonist counterscreen hit in parental CHO-K1 cells; activation, % at 3 µM; AID 602248; Fluo-8 calcium fluorescence; scaled to maximal ATP response, vehicle zero; 360,000 tested, 0.48% active; in the data active = activation above about 15%;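 note: untransfected CHO-K1 host cells lacking M1 receptor as counterscreen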
Large screens that a line does not name were inactive.

CCCCOc1ccc(C(=O)N/C(=C\c2ccc(OC)cc2)C(=O)OCc2ccco2)cc1	M1 ag parental 15.9
COC(=O)C[C@H]1C[C@H]2c3cc(NS(=O)(=O)c4cccc(OC)c4)ccc3O[C@H]2[C@@H](CO)O1	none
CCN(CC)C1CCN(C(=O)c2cc(COc3ccc(-n4cncn4)cc3)on2)C1 (stereo not drawn)	CHRM1 antagonist 42.2
Fc1ccc2[nH]c3c(NCc4ccccc4)ncnc3c2c1	CHO-K1 Ca antag 33.7, M1 ag parental 19.1
COC(=O)[C@H](CC(C)C)N1Cc2cc(OC)cc(OC)c2-c2ccccc2S1(=O)=O	none
Cc1cc(C)c(C)c(S(=O)(=O)NCc2cccnc2)c1C	none
COc1ccc(C(C(=O)NCc2ccccc2)N(Cc2ccco2)C(=O)c2snc(C(N)=O)c2N)cc1 (stereo not drawn)	CHRM1 antagonist 32.6
CC(C)OC(=O)N(C)C[C@@H]1OCc2ccccc2-c2c(n(C)c3ccccc23)C(=O)N([C@@H](C)CO)C[C@H]1C	none
CSc1ccc(OC2(C)CCN(Cc3ccc(OC(F)(F)F)cc3)C2)cc1 (stereo not drawn)	none
Cc1ccc(S(=O)(=O)N2CCCC2C(=O)n2nc(C)cc2C)cc1 (stereo not drawn)	none
CN(N=C(c1ccccc1)c1ccccc1)c1ccccc1	none
O=C1c2ccccc2C(c2nnnn2Cc2ccccc2)N1C1CC1 (stereo not drawn)	none (no result: CHRM1 PAM, CHRM1 antagonist, CHRM1 agonist)
Cc1ccc(C(=O)NNC(=S)NC(=O)c2ccc(Cl)cc2)cc1	CHRM1 antagonist 45.3, CHRM1 agonist 98.3, M1 ag parental 101.8
Cc1cc(N2CCCC2)ccc1/C=C1\NC(=S)N(C)C1=O	CHRM1 agonist 23, M1 ag parental 17
COc1ccc(NS(=O)(=O)c2ccc(C(=O)N3CCCCCC3)cc2)cc1	CHRM1 agonist 23, M1 ag parental 18
Cc1onc(-c2ccccc2)c1C(=O)NNC(=S)NC(=O)c1ccc(Br)cc1	CHRM1 agonist 75.0, M1 ag parental 64.8
O=[N+]([O-])CC(c1ccccc1)c1c[nH]c2ccccc12 (stereo not drawn)	none
O=S1(=O)CC(N2CC=CC2)CN1Cc1ccc(F)cc1 (stereo not drawn)	CHO-K1 Ca antag 29
C[C@H](NC(=O)c1ccccc1)C(=O)OCC(=O)Nc1ccc(Cl)cn1	none
CCN(CC)CCCOC(=O)C(c1ccccc1)c1ccccc1	CHRM1 antagonist 100.6
CC1CCCCN1CCNC(=O)CC1Oc2ccccc2NC1=O (stereo not drawn)	CHRM1 antagonist 36
COc1ccc(CC(=O)Nc2ccc(NC(=O)c3ccccc3F)cc2)cc1	CHRM1 agonist 27.5
COC(=O)C(CC(=O)c1ccc(C)cc1)n1nc(C)cc1C (stereo not drawn)	M1 ag parental 16
COc1ccc(NC(=O)c2cc3ccccc3cc2OC)cc1	none
CN(C)CC/C=C1\c2cc(F)ccc2CSc2ccccc21	CHRM1 antagonist 99
Nc1ccc(S(=O)(=O)N2CCCC2)cc1	none
Nc1c(C(=O)NCc2ccccc2)nnn1Cc1ccccc1	none
CCNC(=O)C1(C)CCCN1C(=O)c1cnc2ccccc2n1 (stereo not drawn)	none
Cc1cc(OCCN2CCC(Cc3ccccc3)CC2)ccc1[N+](=O)[O-]	CHRM1 antagonist 101.0
Cn1c(=O)[nH]c(=O)c2c1nc(N1CCOCC1)n2CCCSc1ncccn1	M1 ag parental 15.6
Cc1nc(C(F)(F)F)ccc1C(=O)N1CCC1(C)C(=O)NS(=O)(=O)c1ccc(C#N)cc1 (stereo not drawn)	none
COc1ccccc1-n1c(=O)oc2ccc(Cl)cc2c1=O	M1 ag parental 18.8
CC(C)(C)Cc1c(-c2ccccc2)nc2ccc(Cl)cn12	CHRM1 antagonist 26.9
COC(=O)c1ccc(C(=O)OC)c(NC(=O)Cc2cccs2)c1	none
CCS(=O)(=O)c1ccc2oc(SCC(=O)NC(C)C3CC4CCC3C4)nc2c1 (stereo not drawn)	CHO-K1 Ca antag 24.9
COc1ccc(OC)c(-c2nn(-c3ccccc3)cc2C(=O)NC2(C)CCS(=O)(=O)C2)c1 (stereo not drawn)	none
NC(=O)c1ccc(-c2ccc(N3C(c4ccsc4)=Cc4ccc(F)cc4C3CC(=O)c3ccco3)cc2)cc1 (stereo not drawn)	none (no result: CHRM1 PAM, CHRM1 antagonist, CHRM1 agonist)
Cc1noc(C)c1COc1ccc(C(=O)OCC(N)=O)cc1	CHO-K1 Ca antag 27
CCCCc1c(Cc2cccc(F)c2)ncn1CCc1ccccc1OC	none (no result: CHRM1 PAM, CHRM1 antagonist, CHRM1 agonist)
O=C1N/C(=C/c2ccc(N3CCCC3)cc2)C(=O)N1c1ccccc1	none
CC12CCC(O)CC1=CCC1C2CCC2(C)C3=NN=CC3CC12 (stereo not drawn)	none
O=C(NC(=S)Nc1ncccn1)c1ccc(Cl)cc1Cl	M1 ag parental 20.6
NC(=O)c1ccc(NC(=O)COC(=O)c2ccc3c(c2)OCCO3)cc1	M1 ag parental 20.1
CC1CC(C)CN(CCCNC(=O)C2CCCN(c3ncnc4c3nc3n4CCCCC3)C2)C1 (stereo not drawn)	CHRM1 antagonist 29.2
COc1ccc(OC)c(/C=N/N=C2\SCC(=O)N2Cc2ccco2)c1	none
Cc1ccc(NN2C(=O)C=C(c3ccc(Cl)cc3)C2=O)cc1	CHO-K1 Ca antag 31
CCOC(=O)C1CCCN(CC(O)COc2ccc(OC)cc2C(C)(C)C)C1 (stereo not drawn)	CHRM1 antagonist 32.4, CHRM1 agonist 60.0
O=S(=O)(c1ccc(NC(=S)NC23CC4CC(CC(C4)C2)C3)cc1)N1CCCCC1	none
CC(C)=CCC[C@H](C)C[C@@H]1CC2=C(C(=O)OC(C)(C)O2)[C@@H](c2ccc(F)cc2)O1	none (no result: CHRM1 PAM, CHRM1 antagonist, CHRM1 agonist)
COC(=O)c1ccc(NC(=O)Cn2nc(-c3ccncc3)nc2SCC(=O)Nc2nccs2)cc1	CHRM1 antagonist 33
Cc1cccc(/C=N/NC(=O)c2cc(C)nc3ccccc23)n1	none
COc1ccc(-c2c[n+](CC(=O)N3c4ccccc4Sc4ccccc43)c3n2CCC3)cc1	CHRM1 antagonist 86
CC(C)NC(=O)C1(C)CCN1Cc1ccc(Cl)cc1 (stereo not drawn)	none
CCOC(=O)[C@]12CCC=C1N(Cc1ccccc1)C(=O)[C@H](CC(=O)NCc1cccs1)C2	none (no result: CHRM1 PAM, CHRM1 antagonist, CHRM1 agonist)
Cc1cccc(C)c1C(=NCCN(C)C)c1ccccc1	CHRM1 antagonist 75.0
Cc1ccc(Nc2nc(-c3c(C)nc4ccccn34)cs2)cc1	CHRM1 antagonist 23
O=C(COC(=O)CCc1nc2ccccc2c(=O)[nH]1)Nc1ccccc1Cl	none
CC(C)N1C(=O)S/C(=C/c2ccc(Sc3nc4ccccc4[nH]3)o2)C1=O	none
O=S(=O)(Nc1cccnc1)c1ccccc1	none
COC(=O)c1ccc(C(=O)OC)c(NC(=O)COC(=O)C23CC4CC(CC(O)(C4)C2)C3)c1	CHO-K1 Ca antag 33.1
O=C(COC(=O)CNC(=O)c1ccc(Br)o1)Nc1ccc2c(c1)OCCO2	none
COc1ccccc1Nc1nc(N)nc(CN2CCC(Cc3ccccc3)CC2)n1	none
